From PubChem BioAssay (NCATS)
“And” between values parts separate entries of the source, which are not always exact repeats. Equal values may be shown once. Inconclusive results are not listed. The source made the active and inactive calls. Unless noted, the call rests on the fitted dose curve; in most records, active means well fitted curve in the direction sought with a large enough effect; inconclusive means small, poorly fitted or top-dose-only effect, or another doubt; inactive means no such curve, though single readings can be large; an effect the other way counts as inactive or inconclusive.

Experiments:
[1] = Cell Viability - Jurkat (AID 426;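 active means dose-dependent loss of cell ATP signal giving a full or clear fitted curve, ranked by lower potency value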; further: potency means the concentration at half of the fitted maximal effect); conditions: qHTS
In short: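 Jurkat (Clone E6-1) cells, 5000/well in complete medium, exposed to compounds for 40 hr at 37C; intracellular ATP measured by CellTiter-Glo luminescence after 20 min at room temperature. AC50 from Hill fits.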

[2] = Cell Viability - Hek293 (AID 427;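 active means compounds whose dose-response curve shows a full or clear partial loss of cell viability, called from curve shape rather than a numeric limit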;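 further: potency means the concentration at half of the fitted maximal effect; cells exposed to compound for 40 hours at 37 °C before reading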); conditions: qHTS
In short: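 Luminescent ATP content (CellTiter-Glo, 20 min at room temperature) was measured after a 40 hr, 37 °C compound exposure of HEK293 cells. AC50 values came from Hill-equation fits of qHTS concentration-response data normalized to DMSO and 100 uM tamoxifen.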

[3] = Cell Viability - HepG2 (AID 433; calls by dose curve;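 further: potency means the concentration at half of the fitted maximal effect; potency for ATP loss meaning cytotoxicity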); conditions: qHTS
In short: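 HepG2 hepatocellular carcinoma cells (1500/well) were treated with compounds for 40 h at 37 °C in complete medium; intracellular ATP was read by CellTiter-Glo luminescence. Data were normalized to DMSO and 100 uM tamoxifen, and AC50 came from Hill fits.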

[4] = Cell Viability - MRC5 (AID 434; calls by dose curve;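 further: potency means the concentration at half of the fitted maximal effect; potency reflects cytotoxicity seen as loss of intracellular ATP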); conditions: MRC5 lung fibroblast viability, qHTS
In short: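 qHTS cytotoxicity in human lung fibroblast MRC5 cells; 40 hr treatment, 37 °C; cellular ATP by luciferase luminescence; DMSO = 0%, 100 uM tamoxifen = 100% inhibition; Hill-fit AC50.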

[5] = Cell Viability - SK-N-SH (AID 435; calls by dose curve;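 further: potency means the concentration at half of the fitted maximal effect; compound exposure lasted 40 h at 37 °C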); conditions: SK-N-SH neuroblastoma cell viability qHTS
In short: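 SK-N-SH human neuroblastoma cells (1500/well) were exposed to compounds in complete medium for 40 h at 37 °C, and intracellular ATP was then measured by CellTiter-Glo luminescence. AC50 was taken from Hill fits, normalized to DMSO and 100 uM tamoxifen.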

[6] = molecular target: Mitogen-activated protein kinase 10 (Mus musculus) (UniProt Q61831); assay: JNK3 AlphaScreen Assay (AID 530; active means well fitted curve in either direction with a large enough effect, not every such curve was filed as active;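 further: kinase came from lysate of stimulated human HepG2 cells; signal reports phosphorylation of biotinylated GST-cJun 1-79 at Ser73 with 10 µM ATP; on the % scale 0 is the no-effect control and ±100 the full control effect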)
In short: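 Compound titrations were preincubated 15 minutes at room temperature with substrate, antibody and pre-activated JNK3-containing HepG2 lysate. Reactions were started with 10 uM ATP and stopped with EDTA-containing bead buffer for AlphaScreen detection.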

[7] = Cell Viability - N2a (AID 540);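 further: plate controls were DMSO alone for no effect and tamoxifen control for full effect; nearly all actives have a fitted effect of over 45% in size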
In short: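 Mouse neuroblastoma N2a cells, 1500/well, exposed to compounds 40 h at 37 °C in complete medium. Viability measured as cellular ATP by CellTiter-Glo luminescence; AC50 from Hill fits of concentration-response.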

[8] = Cell Viability - NIH 3T3 (AID 541);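 further: plate controls were DMSO alone for no effect and tamoxifen positive control for full effect; nearly all actives have a fitted effect of over 25% in size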
In short: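 Mouse NIH 3T3 fibroblasts, 1000 cells/well, rested 5 hr at 37 °C, then exposed to compound for 40 hr at 37 °C in complete medium. Viability read as intracellular ATP by CellTiter-Glo luminescence; AC50 from Hill-equation fits of concentration-response data.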

[9] = Cell Viability - HUV-EC-C (AID 542); further: on the % scale 0 is the no-effect control and ±100 the full control effect; nearly all actives have a fitted effect of over 35% in size
In short: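 HUV-EC-C human vascular endothelial cells, 1000/well, exposed to compound for 40 hr at 37 °C in complete medium. Intracellular ATP was read by CellTiter-Glo luminescence. AC50 came from Hill-equation fits of concentration-response data.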

[10] = Cell Viability - H-4-II-E (AID 543); further: on the % scale 0 is the no-effect control and ±100 the full control effect; nearly all actives have a fitted effect of over 35% in size
In short: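 Rat hepatoma H-4-II-E cells, 1500 per well, treated 40 h at 37 °C in complete medium. Cellular ATP read by CellTiter-Glo luminescence; AC50 from Hill fits of concentration-response.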

[11] = Cell Viability - SH-SY5Y (AID 544); conditions: SH-SY5Y neuroblastoma cell viability; at 92.2 µM (top of the series);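 further: 0% = DMSO alone and -100% = 100 µM tamoxifen; nearly all actives have a fitted effect of over 55% in size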
In short: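 SH-SY5Y human neuroblastoma cells (1500/well) incubated 5 h, then compound-treated 40 h at 37 °C in complete medium. Viability read as intracellular ATP by CellTiter-Glo luminescence after 20 min; AC50 from Hill-equation fits of qHTS concentration-response.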

[12] = Cell Viability - Mesenchymal (AID 546);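 further: cells exposed to compound for 40 hours before reading; 0% = DMSO only and -100% = 100 µM tamoxifen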
In short: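 AC50 values reflect the drop in intracellular ATP in a human kidney mesenchymal line derived from normal glomeruli. Treatment lasts 40 hr at 37 °C in complete medium, and the signal comes from CellTiter-Glo luminescence.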

[13] = molecular target: Cytochrome P450 1A2 (Homo sapiens) (UniProt P05177); assay: p450-cyp1a2 (AID 410; calls by dose curve;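 further: -100% = full effect of reference inhibitor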)
Sequence of Cytochrome P450 1A2 (Homo sapiens) (P05177 whole entry, looked up): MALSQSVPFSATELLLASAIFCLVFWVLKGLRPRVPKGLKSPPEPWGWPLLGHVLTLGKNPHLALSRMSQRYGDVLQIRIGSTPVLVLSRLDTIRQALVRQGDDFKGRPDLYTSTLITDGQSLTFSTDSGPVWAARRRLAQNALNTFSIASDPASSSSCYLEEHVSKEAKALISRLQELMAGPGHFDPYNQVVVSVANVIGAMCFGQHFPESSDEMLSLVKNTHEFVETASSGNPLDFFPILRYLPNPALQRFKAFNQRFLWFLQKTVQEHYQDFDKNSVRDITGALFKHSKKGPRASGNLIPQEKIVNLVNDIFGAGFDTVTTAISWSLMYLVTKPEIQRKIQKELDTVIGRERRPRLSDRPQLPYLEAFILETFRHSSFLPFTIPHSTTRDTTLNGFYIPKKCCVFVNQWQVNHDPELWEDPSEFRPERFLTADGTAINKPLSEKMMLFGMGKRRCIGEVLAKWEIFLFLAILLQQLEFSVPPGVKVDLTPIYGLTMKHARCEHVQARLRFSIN
In short: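 20nM CYP1A2 with 100uM Luciferin-ME (at Km) in 100mM KPO4; compound preincubated 10 min, NADPH regeneration added, 60 min at room temperature. Luciferin quantified by luminescence after detection reagent; normalized to 57 uM furafylline.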

[14] = Stat Signaling Pathway (AID 446; active means well fitted curve in either direction with a large enough effect, not every such curve was filed as active;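 further: ME-180 cervical cancer cells given 40 pM IL-6 alongside compound; SIE-controlled beta-lactamase reporter measured as 460/530 nm FRET emission ratio; on the % scale 0 is the no-effect control and ±100 the full control effect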)
In short: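 Reporter line: ME-180 cervical carcinoma, SIE-beta-lactamase. Treatment: compound with 40 pM IL-6, 5 hrs, 37 C, in low-serum OPTI-MEM with 10 mM HEPES pH 7.3. Detection: 460/530 nm fluorescence.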

[15] = molecular target: 3',5'-cyclic-AMP phosphodiesterase 4B (Homo sapiens) (UniProt Q07343); assay: qHTS Assay for Inhibitors of PDE-IV (AID 607; active means well fitted activation curve with a large enough effect in the main read-out, with a control signal flat, not every such curve was filed as active; further: % of control where 0% means no effect)
Sequence of 3',5'-cyclic-AMP phosphodiesterase 4B (Homo sapiens) (Q07343 whole entry, looked up): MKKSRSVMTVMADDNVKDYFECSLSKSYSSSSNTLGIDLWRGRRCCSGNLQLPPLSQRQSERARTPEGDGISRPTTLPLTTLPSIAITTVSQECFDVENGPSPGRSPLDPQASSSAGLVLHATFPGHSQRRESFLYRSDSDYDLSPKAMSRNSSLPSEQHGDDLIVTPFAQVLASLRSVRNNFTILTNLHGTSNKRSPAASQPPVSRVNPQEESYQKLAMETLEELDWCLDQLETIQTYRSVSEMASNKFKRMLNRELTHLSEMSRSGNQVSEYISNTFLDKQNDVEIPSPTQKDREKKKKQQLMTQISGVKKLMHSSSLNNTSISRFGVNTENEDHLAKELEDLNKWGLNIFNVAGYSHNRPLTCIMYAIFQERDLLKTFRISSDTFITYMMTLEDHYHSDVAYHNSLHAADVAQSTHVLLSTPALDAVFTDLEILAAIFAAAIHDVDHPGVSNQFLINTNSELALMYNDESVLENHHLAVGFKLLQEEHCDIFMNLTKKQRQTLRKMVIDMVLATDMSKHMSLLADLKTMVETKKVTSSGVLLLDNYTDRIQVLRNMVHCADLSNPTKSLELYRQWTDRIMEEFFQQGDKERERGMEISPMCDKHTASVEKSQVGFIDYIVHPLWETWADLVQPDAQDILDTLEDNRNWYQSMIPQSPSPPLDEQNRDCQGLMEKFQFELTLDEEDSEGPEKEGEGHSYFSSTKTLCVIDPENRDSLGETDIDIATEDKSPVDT
In short: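 Cell-based read-out of cAMP via a modified cyclic nucleotide-gated channel and membrane potential dye (535/590 nm) in HEK293 cells expressing PDE4 endogenously. Compounds tested up to 22.9 uM final; 100 uM RO 20-1724 reference.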

[16] = AP1 Signaling Pathway (AID 357; active means well fitted curve in either direction with a large enough effect, not every such curve was filed as active;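 further: ME-180 reporter cells stimulated with EGF at its EC50 level; on the % scale 0 is the no-effect control and ±100 the full control effect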)
In short: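 Read-out was the 460nm/530nm emission ratio (excitation 405nm) after CCF4 loading for 2.5 hours at room temperature. Cells carried an AP-1-driven beta-lactamase reporter, were stimulated with EC50 EGF plus compound for 5 hours, and AC50 values came from titrations.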

[17] = NFAT Signaling Pathway (AID 444; active means well fitted curve in either direction with a large enough effect, not every such curve was filed as active;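 further: carbachol stimulus at about its EC50 of 1 µM final; on the % scale 0 is the no-effect control and ±100 the full control effect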); conditions: Jurkat NFAT-bla M1, carbachol, beta-lactamase ratio, 5 h; at 17.2 µM (top of the series) unless noted
In short: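 Read-out: CCF4 FRET ratio (460 nm/530 nm) after 1 h RT dye loading, used for %activity and AC50 from titration series. Cells: Jurkat NFAT-β-lactamase/M1 line, treated with compound plus 1 uM carbachol for 5 h, 37 °C.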

[18] = molecular target: Glucocorticoid receptor (Homo sapiens) (UniProt P04150); assay: GR-GFP Redistribution (AID 450;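 active means compounds whose dose series gives a full or clear partial fitted curve of increased nuclear translocation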; further: potency means the concentration at half of the fitted maximal effect); conditions: U2OS GR-GFP nuclear translocation, laser cytometry, 2 h
Sequence of Glucocorticoid receptor (Homo sapiens) (P04150 whole entry, looked up, the tested form may be a part): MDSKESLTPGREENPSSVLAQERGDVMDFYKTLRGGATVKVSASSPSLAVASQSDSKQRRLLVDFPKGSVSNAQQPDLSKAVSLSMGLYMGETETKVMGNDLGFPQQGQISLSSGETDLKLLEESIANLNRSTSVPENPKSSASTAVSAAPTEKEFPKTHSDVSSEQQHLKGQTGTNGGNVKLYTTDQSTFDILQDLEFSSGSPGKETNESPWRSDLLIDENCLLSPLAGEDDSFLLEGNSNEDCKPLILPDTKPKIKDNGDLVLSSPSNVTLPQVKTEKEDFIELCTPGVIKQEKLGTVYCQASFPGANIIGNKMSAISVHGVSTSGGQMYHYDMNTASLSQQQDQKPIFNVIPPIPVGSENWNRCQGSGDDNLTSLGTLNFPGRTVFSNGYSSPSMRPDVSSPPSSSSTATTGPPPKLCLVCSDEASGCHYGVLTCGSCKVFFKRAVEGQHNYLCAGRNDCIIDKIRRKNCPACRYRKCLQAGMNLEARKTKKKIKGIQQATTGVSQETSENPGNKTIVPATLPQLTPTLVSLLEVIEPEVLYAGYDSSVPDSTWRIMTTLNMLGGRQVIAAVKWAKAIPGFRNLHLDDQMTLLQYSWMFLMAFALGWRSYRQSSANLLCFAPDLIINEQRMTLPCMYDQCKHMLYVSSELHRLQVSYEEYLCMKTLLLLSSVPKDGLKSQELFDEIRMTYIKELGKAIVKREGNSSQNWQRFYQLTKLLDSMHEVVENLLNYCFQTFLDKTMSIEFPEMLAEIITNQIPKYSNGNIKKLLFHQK

[19] = molecular target: Glucocorticoid receptor (Homo sapiens) (UniProt P04150); assay: GR-EFC Redistribution (AID 451; calls by dose curve; further: potency means the concentration at half of the fitted maximal effect); conditions: CHO-K1 GR-EFC translocation, beta-gal luminescence, 2 h
In short: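 Translocation of GR-ED fusion to nuclear EA restores b-gal, read by luminescence after 1 h room-temperature detection. Engineered CHO-K1 biosensor cells, 1,000/well, exposed 2 h at 37 C to titrations up to 46 uM final.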

C=CCNC(N)=S
inactive: Potency [1] > 92 µM | Potency [2] > 92 µM | Potency [3] > 92 µM | Potency [4] > 92 µM | Potency [5] > 92 µM | outcome [6] | outcome [7] | outcome [8] | outcome [9] | outcome [10] | viability change, negative = cytotoxic [11] -6.07% | outcome [12]

CC(C)(C)C(=O)OCOC(=O)[C@@H]1N2C(=O)[C@@H](NC(=O)[C@H](N)c3ccccc3)[C@H]2SC1(C)C
inactive: Potency [13] | outcome [14] | outcome [6] | outcome [15]

CCS(=O)(=O)CCn1c([N+](=O)[O-])cnc1C
inactive: outcome [16] | activity change, negative = inhibition [17] -9.1% and -28.6% | outcome [14] | outcome [6] | outcome [15]

CCCNC(C)(C)COC(=O)c1ccccc1
inactive: outcome [16] | outcome [14] | Potency [18] > 20.6 µM | Potency [19] > 20.6 µM | outcome [6] | outcome [15]

CCCCC1(COC(=O)CCC(=O)O)C(=O)N(c2ccccc2)N(c2ccccc2)C1=O
inactive: outcome [16] | activity change, negative = inhibition [17] 11.7% | outcome [14] | outcome [6] | outcome [15]

O=C(O)CCCCC1CCSS1 (configuration not stated)
inactive: Potency [1] > 92 µM | Potency [2] > 92 µM | Potency [3] > 92 µM | Potency [4] > 92 µM | Potency [5] > 92 µM | outcome [6] | outcome [7] | outcome [8] | outcome [9] | outcome [10] | viability change, negative = cytotoxic [11] -17.1% | outcome [12]

NC(=O)CC[C@@H](N)C(=O)O
inactive: outcome [16] | activity change, negative = inhibition [17] 0.712% [at 38 µM] | outcome [14] | Potency [18] > 46 µM | Potency [19] > 46 µM | outcome [6] | outcome [15]

CC1(C)S[C@@H]2[C@H](NC(=O)C(C(=O)O)c3ccccc3)C(=O)N2[C@H]1C(=O)O (some centres not stated)
inactive: outcome [16] | outcome [14] | Potency [18] > 20.6 µM

CC(=O)Nc1ccccc1
inactive: Potency [1] > 92 µM | Potency [2] > 92 µM | Potency [3] > 92 µM | Potency [4] > 92 µM | Potency [5] > 92 µM | outcome [6] | outcome [7] | outcome [8] | outcome [9] | outcome [10] | viability change, negative = cytotoxic [11] -26.9% | outcome [12]

CCN(CC)C(=O)c1cccc(C)c1
inactive: Potency [1] > 92 µM | Potency [2] > 92 µM | Potency [3] > 92 µM | Potency [4] > 92 µM | Potency [5] > 92 µM | outcome [6] | outcome [7] | outcome [9] | outcome [10] | viability change, negative = cytotoxic [11] -22.4% | outcome [12]

Cc1cc(=O)[nH]c(=S)[nH]1
inactive: Potency [1] > 92 µM | Potency [2] > 92 µM | Potency [3] > 92 µM | Potency [4] > 92 µM | Potency [5] > 92 µM | outcome [6] | outcome [7] | outcome [8] | outcome [9] | outcome [10] | viability change, negative = cytotoxic [11] -4.62% | outcome [12]

NC(N)=NCCN1CCCCCCC1
inactive: outcome [16] | activity change, negative = inhibition [17] -13.3% | outcome [14] | Potency [18] > 20.6 µM | Potency [19] > 20.6 µM | outcome [6] | outcome [15]

O=C1c2ccccc2S(=O)(=O)N1CCCCN1CCN(c2ncccn2)CC1
inactive: Potency [18] > 46 µM | Potency [19] > 46 µM | outcome [6]

CCCCCC(N)=O
inactive: Potency [1] > 92 µM | Potency [2] > 92 µM | Potency [3] > 92 µM | Potency [4] > 92 µM | Potency [5] > 92 µM | outcome [6] | outcome [7] | outcome [8] | outcome [9] | outcome [10] | viability change, negative = cytotoxic [11] -5.16% | outcome [12]

Cc1c(N(C)C)c(=O)n(-c2ccccc2)n1C
inactive: Potency [1] > 92 µM | Potency [2] > 92 µM | Potency [3] > 92 µM | Potency [4] > 92 µM | Potency [5] > 92 µM | activity change, negative = inhibition [17] -3.81% | outcome [14] | Potency [18] > 20.6 µM | Potency [19] > 20.6 µM | outcome [6] | outcome [7] | outcome [8] | outcome [9] | outcome [10] | viability change, negative = cytotoxic [11] -14.6% | outcome [12] | outcome [15]

CC(=O)OCC(COC(C)=O)OC(C)=O
inactive: Potency [1] > 92 µM | Potency [2] > 92 µM | Potency [3] > 92 µM | Potency [4] > 92 µM | Potency [5] > 92 µM | outcome [6] | outcome [7] | outcome [8] | outcome [9] | outcome [10] | viability change, negative = cytotoxic [11] 13.4% | outcome [12]

COc1ccc(NS(=O)(=O)c2ccc(N)cc2)nn1
inactive: outcome [16] | activity change, negative = inhibition [17] -4.78% and 5.22% | outcome [14] | Potency [18] > 20.6 µM | Potency [19] > 20.6 µM | outcome [6] | outcome [15]
